The record followed here is PubChem BioAssay (NCI).

Each structure is given as a SMILES string. Compounds without any hit were thinned out: in the full panel of roughly 83,000, 20% have a hit.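 Negative percent growth values reflect cell death: -40 means 40% of the cells present at the start died, and -100 means all died.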 Unmarked numbers belong to inactive results. The source made the active and inactive calls. Rule for the calls: active = growth percent below 10; inactive = the rest.

Holding throughout (test): NCI-60 one-dose screen, 48 h (100 = growth as untreated, 0 = no growth, -100 = all killed)
Holding throughout (settings): 10 µM unless noted

For assay [1], the system named is DU-145 prostate.
Assay [2] concerns K-562 leukemia.
Assay [3] relates to MALME-3M melanoma.
Assay [4] concerns MDA-MB-231 breast.
The subject of assay [5] is RXF 393 renal.
For assay [6], the system named is SF-268 CNS.
The subject of assay [7] is SF-295 CNS.
Assay [8] has as its system SF-539 CNS.
The subject of assay [9] is UACC-257 melanoma.
Assay [10] relates to M14 melanoma.
In assay [11] the test system is HCT-15 colon.
Assay [12] deals with HT29 colon.
For assay [13], the system named is SNB-75 CNS.
Assay [14] relates to SNB-19 CNS.
Assay [15] relates to U251 CNS.
For assay [16], the system named is PC-3 prostate.
The test system of assay [17] is UACC-62 melanoma.
Assay [18] deals with LOX IMVI melanoma.
Assay [19] concerns SK-MEL-28 melanoma.

On to `O=C1Nc2c(ccc(Cl)c2Cl)/C1=C\c1cc(C(F)(F)F)cc(C(F)(F)F)c1`, for which the growth was 24.8% in assay [1]; 0.912% (active) in assay [2]; -55.5% (active) in assay [3]; -17.4% (active) in assay [4]; 21.8% in assay [5]; 9.57% (active) in assay [6]. Besides, the growth was 5.61% (active) in [7]; -11.3% (active) in assay [8]; 25% in assay [9]; -18.2% (active) in assay [10]; -80.8% (active) in assay [11]; -26.5% (active) in assay [12]. For the same molecule, the growth in [13] was 13.7%; in assay [14], 21.7%; in assay [15], -54.2% (active); in [16] it was 0.08% (active); in assay [17] it was -3.92% (active); in assay [18] it was -90.1% (active). Moreover, the growth in assay [19] is -21% (active).
For the molecule `COc1ccc(-c2nn(-c3ccc(Cl)cc3)cc2-c2nc3ccccc3[nH]2)cc1`, the growth in assay [1] was 120%; in [2], 89%; in assay [3] it was 98.5%; in assay [4], 73%; in assay [5], 94.7%; in [6], 94.7%. For the same molecule, the growth was 98.1% in assay [7]; 106% in assay [8]; 101% in [9]; 90% in assay [10]; 103% in assay [11]; 84.5% in assay [12]. In addition, the growth in assay [13] was 76.6%; in assay [14], 91.9%; in assay [15], 104%; in [16] it was 81.5%; in assay [17], 75.8%; in [18] it was 82.1%. Besides, the growth in assay [19] was 99.5%.
Take `CCCCCCN(CCCCCC)CCC(O)c1ccc2ccccc2c1` (configuration not stated): the growth in assay [1] was 74.3%; in assay [2] it was 27.9%; in assay [3] it was 68.5%; in assay [4], 42.4%; in [5], 46.7%; in assay [6], 73.3%. The growth in assay [7] was 52.5%; in [8], 61.9%; in assay [9] it was 85.3%; in [10] it was 50.2%; in assay [11], 48.1%; in assay [12], 27.7%. For the same molecule, the growth is 68.2% in assay [13]; 78.5% in assay [14]; 62.7% in assay [15]; 48.6% in assay [16]; 77.3% in assay [17]; 40.5% in [18]. For the same molecule, in assay [19], the growth was 88.1%.
For `CC1CCNC(C)C1` (configuration not stated), the growth in assay [1] is 110%; in assay [2] it was 108%; in assay [3] it was 110%; in assay [4] it was 107%; in assay [5], 108%; in [6], 104%. Moreover, the growth in assay [7] is 103%; in assay [8], 99%; in [9], 110%; in assay [10], 102%; in [11], 108%; in assay [12] it was 110%. Moreover, the growth in assay [13] was 86.5%; in assay [14], 114%; in assay [15] it was 108%; in [16] it was 90.3%; in [17], 102%; in assay [18] it was 100%. The growth in [19] is 115%.
With `Nc1n[nH]c2cc(F)c([C@@H]3Nc4ccc5[nH]ncc5c4[C@H]4C5CCC(C5)[C@@H]34)cc12` (some centres not stated), the growth is -7.54% (active) in assay [1]; 11.5% in assay [2]; 73% in assay [3]; 35.8% in assay [4]; 54.2% in assay [5]; 9.83% (active) in assay [6]. In addition, the growth is 6.25% (active) in [7]; -31% (active) in assay [8]; 53.1% in [9]; -1.74% (active) in [10]; 6.23% (active) in assay [11]; 3.7% (active) in [12]. Also, the growth in assay [13] was -13.5% (active); in [14], 35.4%; in assay [15], 2.97% (active); in [16], 8.48% (active); in assay [17], 31.5%; in assay [18] it was 12.3%. Moreover, the growth in [19] is 65.8%.
For the molecule `CCN(CC)c1ccc(/C=N\NC(=O)/C=C/C=C/c2ccc3c(c2)OCO3)c(O)c1`, the growth in assay [1] was 53.2%; in [2], 17.6%; in assay [3] it was 56.5%; in assay [4], 43.2%; in assay [5] it was 72.6%; in [6], 33.7%. Further, the growth in [7] was 41.7%; in assay [8], 22.7%; in assay [9], 24.2%; in assay [10], 36.4%; in [11], 21.3%; in assay [12], 67.8%. Also, the growth is 58.8% in assay [13]; 61% in assay [14]; 43.3% in assay [15]; 40.9% in assay [16]; 29.1% in [17]; 18.2% in [18]. Moreover, the growth in assay [19] is 52.1%.
On to `CC(C)n1c(/C=C/[C@@H](O)C[C@@H](O)CC(=O)O)c(-c2ccc(F)cc2)c2ccccc21`, for which the growth is 97.9% in assay [1]; 66.4% in assay [2]; 79.6% in [3]; 15.7% in assay [4]; 50.9% in assay [5]; 43.6% in assay [6]. Further, the growth in assay [7] is 16.8%; in assay [8], 83.5%; in [9], 79.4%; in assay [10], 55.5%; in assay [11] it was 50.6%; in [12], 75.9%. Further, the growth was 29.9% in assay [13]; 55.7% in assay [14]; 15.9% in assay [15]; 26.5% in assay [16]; 16.3% in assay [17]; 5.69% (active) in [18]. Further, in assay [19], the growth is 72.9%.
Consider `O=C1c2cc3c(cc2-c2c1c1ccc(Cl)cc1c(=O)n2CCCN1CCOCC1)OCO3`, for which the growth was 26.9% in assay [1]; 44.5% in [2]; 85.2% in assay [3]; 111% in assay [4]; 92.7% in assay [5]; 43.6% in assay [6]. Further, the growth is 27.9% in [7]; 22.7% in [8]; 91.8% in assay [9]; 25.3% in [10]; 80.9% in assay [11]; 63.3% in assay [12]. For the same molecule, the growth is 84.2% in assay [13]; 47.1% in [14]; 27.4% in assay [15]; 74% in assay [16]; 23.6% in assay [17]; 26.7% in [18]. For the same molecule, in assay [19], the growth was 99.9%.
